Data: the supplement of paper PMC10646978
± gives the standard deviation.

Assays:
Conditions in all cases: modulator concentration 10 µM
[1] = tested on: RAW-Dual (murine macrophage reporter line); assay: NF-kB reporter (SEAP) activity fold change vs agonist alone; higher = enhanced NF-kB activity
How it was run: (§1)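 RAW-Dual murine macrophage reporter cells were plated at 50 000 per well in 384-well plates, pin-transferred compound to 10 μM final, and pre-incubated for 1 hour at 37 °C before a PRR agonist was added and the cells incubated overnight. NF-κB activity was read from supernatant SEAP with QUANTI-Blue at 620 nm absorbance, and IRF activity from Lucia luciferase with QUANTI-Luc by luminescence. Each signal was expressed as fold change by dividing by the mean agonist-only control on the same plate. Two replicate plates were averaged, with errors obtained by propagation.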

[2] = tested on: RAW-Dual (murine macrophage reporter line); assay: IRF reporter (Lucia luciferase) activity fold change vs agonist alone; higher = enhanced IRF activity
How it was run: as §1

[3] = tested on: RAW-Dual (murine macrophage reporter line); assay: viability score (confluency relative to resting cells, overnight) (fraction); higher = more viable, active = viable (0.7 or more)
How it was run: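 A compound met the cutoff when both of two confluency masks exceeded 70% of resting cells. Those masks were made with IncuCyte software from IncuCyte images of RAW-Dual macrophages treated overnight at 10 μM final. This is the basis of the viability score, which is confluency relative to resting cells.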

[4] = agonist: CpG ODN 1826 0.5 ug/mL

Question: What does the source list for `COC(CNS(=O)(=O)c1ccccc1Cl)c1cccc(F)c1` (stereo not drawn)?
Answer: NF-kB reporter [1, 4]: 1.21 ± 0.074; NF-kB reporter ([1]; agonist: LPS 0.1 ug/mL): 1.04 ± 0.078; NF-kB reporter ([1]; agonist: MPLA […]): 1.08 ± 0.038; IRF reporter ([2]; agonist: 3'3'-cGAMP 10 ug/mL): 0.849 ± 0.045; IRF reporter ([2]; agonist: LPS 0.1 ug/mL): 1.03 ± 0.055; IRF reporter ([2]; agonist: MPLA […]): 0.736 ± 0.12; viability score [3]: 0.995 (active)

Question: Which results are given for `O=C(NC1CCCCCC1)c1ccc([N+](=O)[O-])cc1Cl`?
Answer: NF-kB reporter [1, 4]: 1.1 ± 0.084; NF-kB reporter ([1]; agonist: LPS 0.1 ug/mL): 0.94 ± 0.07; NF-kB reporter ([1]; agonist: MPLA […]): 0.919 ± 0.1; IRF reporter ([2]; agonist: 3'3'-cGAMP 10 ug/mL): 0.804 ± 0.035; IRF reporter ([2]; agonist: LPS 0.1 ug/mL): 1.08 ± 0.14; IRF reporter ([2]; agonist: MPLA […]): 1.08 ± 0.13; viability score [3]: 0.983 (active)

Question: How did the NF-kB reporter [1, 4] turn out when `CN1CCN(CCCN2c3ccccc3Sc3ccc(C(F)(F)F)cc32)CC1.Cl.Cl` was run?
Answer: 0.958 ± 0.043

Question: What about the NF-kB reporter ([1]; agonist: LPS 0.1 ug/mL) of the same compound?
Answer: 1.03 ± 0.11

Question: What about the NF-kB reporter ([1]; agonist: MPLA […]) of the same compound?
Answer: 1.3 ± 0.11

Question: What about the IRF reporter ([2]; agonist: 3'3'-cGAMP 10 ug/mL) of the same compound?
Answer: 0.788 ± 0.056

Question: What about the IRF reporter ([2]; agonist: LPS 0.1 ug/mL) of the same compound?
Answer: 1.12 ± 0.22

Question: And the IRF reporter ([2]; agonist: MPLA […])?
Answer: 1.22 ± 0.39

Question: And the viability score [3]?
Answer: 1.02 (active)

Question: Which NF-kB reporter [1, 4] does the source give for `Cc1nc[nH]c1CN1CCc2c(c3ccccc3n2C)C1=O.Cl` here?
Answer: 1.13 ± 0.28

Question: And the NF-kB reporter ([1]; agonist: LPS 0.1 ug/mL)?
Answer: 1.08 ± 0.12

Question: What about the NF-kB reporter ([1]; agonist: MPLA […]) of the same compound?
Answer: 0.903 ± 0.08

Question: And the IRF reporter ([2]; agonist: 3'3'-cGAMP 10 ug/mL)?
Answer: 0.903 ± 0.041

Question: What about the IRF reporter ([2]; agonist: LPS 0.1 ug/mL) of the same compound?
Answer: 1.31 ± 0.2

Question: And the IRF reporter ([2]; agonist: MPLA […])?
Answer: 1.12 ± 0.11

Question: And the viability score [3]?
Answer: 1 (active)

Question: With `NC(=O)c1cc2ccccc2oc1=NCc1ccccc1` as the compound, how does the NF-kB reporter [1, 4] read?
Answer: 0.907 ± 0.09

Question: What about the NF-kB reporter ([1]; agonist: LPS 0.1 ug/mL) of the same compound?
Answer: 1.06 ± 0.067

Question: What about the NF-kB reporter ([1]; agonist: MPLA […]) of the same compound?
Answer: 0.91 ± 0.1

Question: And the IRF reporter ([2]; agonist: 3'3'-cGAMP 10 ug/mL)?
Answer: 0.946 ± 0.023

Question: And the IRF reporter ([2]; agonist: LPS 0.1 ug/mL)?
Answer: 1.16 ± 0.16

Question: What about the IRF reporter ([2]; agonist: MPLA […]) of the same compound?
Answer: 1.07 ± 0.22

Question: What about the viability score [3] of the same compound?
Answer: 1.01 (active)

Question: How did the NF-kB reporter [1, 4] turn out when `CN(C)CCOC(C)(c1ccccc1)c1ccccn1.O=C(O)CCC(=O)O` (stereo not drawn) was run?
Answer: 0.876 ± 0.12

Question: What about the NF-kB reporter ([1]; agonist: LPS 0.1 ug/mL) of the same compound?
Answer: 1.25 ± 0.39

Question: And the NF-kB reporter ([1]; agonist: MPLA […])?
Answer: 0.954 ± 0.067

Question: What about the IRF reporter ([2]; agonist: 3'3'-cGAMP 10 ug/mL) of the same compound?
Answer: 0.862 ± 0.029

Question: And the IRF reporter ([2]; agonist: LPS 0.1 ug/mL)?
Answer: 1.41 ± 0.33

Question: And the IRF reporter ([2]; agonist: MPLA […])?
Answer: 1.16 ± 0.15

Question: And the viability score [3]?
Answer: 1 (active)

Question: How did the NF-kB reporter [1, 4] turn out when `N#Cc1nc(-c2ccc(COc3ccccc3)o2)oc1N1CCCCC1` was run?
Answer: 1.07 ± 0.06

Question: And the NF-kB reporter ([1]; agonist: LPS 0.1 ug/mL)?
Answer: 1.24 ± 0.077

Question: What about the NF-kB reporter ([1]; agonist: MPLA […]) of the same compound?
Answer: 1.12 ± 0.069

Question: And the IRF reporter ([2]; agonist: 3'3'-cGAMP 10 ug/mL)?
Answer: 1.27 ± 0.071

Question: And the IRF reporter ([2]; agonist: LPS 0.1 ug/mL)?
Answer: 1.53 ± 0.1

Question: What about the IRF reporter ([2]; agonist: MPLA […]) of the same compound?
Answer: 1.3 ± 0.14

Question: What about the viability score [3] of the same compound?
Answer: 0.981 (active)

Question: `O=c1oc2c3c4c(cc2cc1-c1nnc(-c2ccccc2)o1)CCCN4CCC3` was tested. Which NF-kB reporter [1, 4] did it give?
Answer: 1.01 ± 0.12

Question: And the NF-kB reporter ([1]; agonist: LPS 0.1 ug/mL)?
Answer: 1.04 ± 0.1

Question: And the NF-kB reporter ([1]; agonist: MPLA […])?
Answer: 0.98 ± 0.058

Question: What about the IRF reporter ([2]; agonist: 3'3'-cGAMP 10 ug/mL) of the same compound?
Answer: 1.02 ± 0.058

Question: What about the IRF reporter ([2]; agonist: LPS 0.1 ug/mL) of the same compound?
Answer: 1.41 ± 0.17

Question: And the IRF reporter ([2]; agonist: MPLA […])?
Answer: 1.04 ± 0.069

Question: And the viability score [3]?
Answer: 1.01 (active)

Question: With `CN1CCC2(CC1)NC(=O)N(CC(=O)N1CCc3ccccc31)C2=O` as the compound, how does the NF-kB reporter [1, 4] read?
Answer: 0.927 ± 0.094

Question: What about the NF-kB reporter ([1]; agonist: LPS 0.1 ug/mL) of the same compound?
Answer: 1.14 ± 0.096

Question: And the NF-kB reporter ([1]; agonist: MPLA […])?
Answer: 0.942 ± 0.11

Question: And the IRF reporter ([2]; agonist: 3'3'-cGAMP 10 ug/mL)?
Answer: 1.01 ± 0.063

Question: And the IRF reporter ([2]; agonist: LPS 0.1 ug/mL)?
Answer: 1.18 ± 0.14

Question: What about the IRF reporter ([2]; agonist: MPLA […]) of the same compound?
Answer: 1.2 ± 0.1

Question: And the viability score [3]?
Answer: 1.02 (active)
